Data reported in PubChem BioAssay (NCI).
The panel holds about 83,000 compounds, 20% with a hit somewhere; the sample as a whole holds those more often.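 Note: values are percent growth. 100 is the growth of untreated cells, values between 100 and 0 indicate rising inhibition; between -100 and 0 indicates cell death.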 Values without a mark were called inactive. Activity calls are given as the source filed them. Rule for the calls: active = growth percent below 10; inactive = the rest.

Columns and labels:
Assay in all cases: NCI-60 one-dose screen, 48 h (100 = growth as untreated, 0 = no growth, -100 = all killed)
NCI-H23 lung = settings: 10 µM unless noted
NCI-H226 lung = settings: 10 µM unless noted
NCI-H322M lung = settings: 10 µM unless noted
HOP-62 NSCLC = settings: 10 µM unless noted
NCI-H460 lung = settings: 10 µM unless noted
HOP-92 NSCLC = settings: 10 µM unless noted
A549/ATCC NSCLC = settings: 10 µM unless noted
786-0 renal = settings: 10 µM unless noted
COLO 205 colon = settings: 10 µM unless noted
NCI-H522 lung = settings: 10 µM

Structure (SMILES)	growth (NCI-H23 lung)	growth (NCI-H226 lung)	growth (NCI-H322M lung)	growth (HOP-62 NSCLC)	growth (NCI-H460 lung)	growth (HOP-92 NSCLC)	growth (A549/ATCC NSCLC)	growth (786-0 renal)	growth (COLO 205 colon)	growth (NCI-H522 lung)
COc1ccc2c3c(ccc2c1)C(=O)/C(=C\O)CC3	96.7%	106%	110%	114%	102%	96.4%	109%	103%	105%	–
CC(=O)N1N=C(c2ccc(C(F)(F)F)cc2)CC1c1ccc2c(c1)OCO2 (stereo not given)	79.2%	96.5%	84.8%	102%	85%	77.5%	91.2%	87.4%	100%	–
CNNc1ncnc2c1cnn2-c1ccc(S(N)(=O)=O)cc1	94.2%	91.3%	104%	85.6%	117%	41.5%	92.9%	91.7%	120%	–
CCCc1n(Cc2ccc3ccccc3c2)cc[n+]1Cc1ccc2ccccc2c1	-28.2% (active)	0.228% (active)	23.2%	5.82% (active)	3.26% (active)	-38.3% (active)	31.6%	9.55% (active)	-66.9% (active)	–
COc1ccc(C(=O)COc2cccc(/C=C3\COc4ccc5ccccc5c4C3=O)c2)cc1	59.5%	72.7%	147%	96.5%	62%	33.8%	–	83%	123%	44.1%
COC(=O)CC1=C(c2ccc([N+](=O)[O-])cc2)CCC1=O	100%	94%	115%	102%	103%	89.5%	94.7%	104%	98.2%	–
COc1cc(C2CC(C3C(=O)N(C)C(=O)N(C)C3=O)=NN2c2cc(Cl)cc(Cl)c2)cc(OC)c1OC (stereo not given)	93.5%	85%	104%	89.7%	94.5%	88.5%	78.2%	99.6%	99.7%	–
O=C1N=C(N2CCOCC2)S/C1=C\c1cn(-c2ccccc2)nc1-c1ccccc1	95.2%	78.8%	73.3%	68.5%	67.3%	94.6%	94.8%	25.6%	122%	–
CN(C)CCCN=c1cc2c(=O)n(CCCN(C)C)c(=O)c3c(NCCCN(C)C)cc4c(O)n(CCCN(C)C)c(=O)c1c4c3-2	21.1%	-33.2% (active)	-26.9% (active)	-11.4% (active)	-43.5% (active)	-0.168% (active)	-30.8% (active)	-47.5% (active)	-56.6% (active)	–
CCn1cnc(C[C@H](NC(=O)[C@H](CCCCNC(=O)Nc2cc(C(F)(F)F)cc(C(F)(F)F)c2)NC(=O)Nc2cc(C(F)(F)F)cc(C(F)(F)F)c2)C(=O)OC)c1	-65.8% [100 µM] (active)	2.9% [100 µM] (active)	5.23% [100 µM] (active)	-75.3% [100 µM] (active)	-41.1% [100 µM] (active)	-45.4% [100 µM] (active)	-75.3% [100 µM] (active)	-54.3% [100 µM] (active)	-100% [100 µM] (active)	–
COc1cc(C(=O)c2cc3c(cc2C)OCO3)cc(OC)c1OC	28%	45.4%	36%	40.8%	8.71% (active)	37.4%	17.8%	51.3%	-49.9% (active)	–
Cc1cc(=O)[nH]c(/C(=N/Nc2ccccc2)C(=O)c2ccc(Cl)cc2)n1	105%	109%	107%	104%	109%	88.7%	92.5%	82.2%	106%	–
CC(=O)N1N=C(c2ccc3c(c2)OCO3)CC1c1c(C)nn(-c2ccccc2)c1N(C)Cc1ccccc1 (stereo not given)	86.9%	76.3%	89.6%	77.1%	79.1%	46.1%	50.6%	85.5%	79.3%	–
CCCCCCCC[Si](OCC)(OCC)OCC	98.2%	96.1%	103%	101%	107%	88.8%	102%	99.3%	108%	–
Cc1ccc(/C=C(/C#N)n2nnc3ncccc32)cc1	-1.23% (active)	32.1%	28.2%	20.5%	-14% (active)	-19.5% (active)	2.14% (active)	5.6% (active)	-45.3% (active)	–
Cc1ccc(N/N=C(/C(=O)c2ccc(Cl)cc2)c2nc(C)cc(=O)[nH]2)cc1	111%	107%	106%	94.2%	105%	91%	100%	82.9%	116%	–
FC(F)(F)c1ccc(-c2cnc(-c3nn[nH]n3)nc2NC2CCCCCC2)cc1	66% [50 µM]	70.9% [50 µM]	51.1% [50 µM]	63.7% [50 µM]	34.6% [50 µM]	-8.27% [50 µM] (active)	81.1% [50 µM]	49.8% [50 µM]	95% [50 µM]	–
COC(=O)N/N=C/c1coc2ccc(Cl)cc2c1=O	99.4%	84.7%	99.2%	74.7%	102%	1.24% (active)	103%	104%	91.4%	–
N#Cc1c(-c2ccccc2)cc(-c2ccccc2)n(CCCC(=O)O)c1=O	91.3%	101%	95.3%	85.1%	103%	119%	92%	99.6%	109%	–
Cc1n(Cc2ccc3ccccc3c2)c2ccccc2[n+]1Cc1ccc2ccccc2c1	-29.5% (active)	-9.12% (active)	9.37% (active)	-62% (active)	-73.9% (active)	-68.2% (active)	8.96% (active)	-92.8% (active)	-77.1% (active)	–
Nc1ccc(N=Nc2ccccc2)cc1[N+](=O)[O-]	90.7%	86%	80.5%	91.9%	100%	91.7%	85.9%	107%	95%	–
COc1ccc([N+](=O)[O-])c(S(=O)(=O)c2ccc(Cl)cc2)n1	81.9%	91.2%	106%	95.2%	98.1%	63.1%	99.2%	70.1%	25.2%	–
CCOC(=O)CCN(c1c(Cl)ssc1=O)C(C)C	105%	112%	102%	106%	106%	97%	93.9%	98.9%	115%	–
C=CCN(/C=C/CN(CC=C)CC=C)CC=C	108%	95.7%	96.7%	97.7%	105%	91.2%	99.6%	104%	107%	–
O=C1OC(Oc2ccccc2)(c2ccccc2)c2ccccc21 (stereo not given)	105%	107%	128%	106%	99.1%	88%	95%	101%	112%	–
CC(=O)Nc1cc2c3c(cccc3c1)-c1ccccc1-2	89.1%	37.4%	79.9%	103%	64.4%	78.9%	34%	50.4%	107%	–
O=C(CSc1nnc(-c2cc(-c3ccccc3)nc3ccccc23)o1)c1ccc(Br)cc1	106%	104%	103%	101%	106%	114%	105%	104%	119%	–
CCCCOP(=O)(OCCCC)C(C(=O)OCC)C(CC(=O)OCC)C(=O)OCC (stereo not given)	134%	99.1%	107%	104%	109%	48.4%	103%	106%	107%	–
COc1cnc2c(c1)C(=O)c1c-2n(CCCNC2=NCCS2)c(=O)c2cc(F)ccc12	6.62% (active)	3.93% (active)	46.6%	11.2%	-43.8% (active)	50.9%	9.29% (active)	-90.5% (active)	22.1%	–
COc1cccc(N2CCN(CC(=O)N3CCN(c4nnc(-c5ccc(Cl)cc5)c(-c5ccc(Cl)cc5)n4)CC3)CC2)c1	82.9%	74.7%	71.9%	95.9%	70.8%	11.9%	-1.64% (active)	79.4%	78.6%	–
